The campaign covered roughly 360,000 compounds. About 7,300 (2%) were called active. Cut-off read from the data, not from the text of the source: active = inhibition above about 50%; inactive = the rest. The entries come from a sample that favours actives as a whole.
Experiment: blockers of TWEAK-induced Fn14 reporter activity – luciferase reporter cells, uHTS, primary screen (AID 1159606)
Details: TWEAK-stimulated Fn14 reporter cells, luciferase luminescence, 8 h; at 10 µM; active compounds read high

inhibition, active:
O=c1oc2ccccc2cc1-c1csc(Nc2ccc(O)cc2)n1 82.7%
CCC(C)Cn1c(O)cc2nn(-c3nc4ccccc4s3)c(=O)c-2c1C (configuration not stated) 61.6%
Cc1cccc(NC(=O)c2nc(S(=O)(=O)Cc3ccccc3)ncc2Cl)c1 75.7%
c1c2c(cc3sc(N4CCCCC4)nc13)OCCO2 98.9%
Cc1cccc(NC(=S)NCCc2ccc(Cl)cc2)c1C 72%

inhibition, inactive:
O=C(NCc1cccc(C(F)(F)F)c1)c1ccc2sc(COCCO)nc2c1 -7.3%
CCOC(=O)c1c(C)oc2cc(Sc3ccccc3)c(O)c(O)c12 -4.97%
Cc1c(Br)c([N+](=O)[O-])nn1CC(=O)N1CCN(Cc2ccccc2)CC1 -4.42%
Nc1nc(SCC(=O)Nc2cc(C(F)(F)F)ccc2Cl)[nH]c(=O)c1NC(=O)c1ccco1 10%
CNS(=O)(=O)c1cccc(C(=O)NCC2CCCCC2)c1 -15.5%
Cc1ccc(S(=O)(=O)NCC(C)NS(C)(=O)=O)cc1 (configuration not stated) 4.2%
O=C(O)CSCc1ccc(C(=O)O)o1 -3.63%
O=C(Nc1ccc(Cl)cc1)/C(=C1\CCCN1)[N+](=O)[O-] -36.6%
CCOC(=O)N1CCC(NC(=O)c2ccc3nc(N4CCOCC4)sc3c2)CC1 18.3%
CC12CCC(=O)C=C1CCC1C2C(O)CC2(C)C1CCC2(O)C(O)CO (configuration not stated) 8.15%
CCCCN(C(C)=O)c1ccc2c(c1)C1CC2CCN1Cc1ccccc1 (configuration not stated) -18%
C=CCn1c(SCC(=O)NC(=O)Cc2ccccc2)nc2ccccc2c1=O 14%
Cc1ccc(-c2nc(C#N)c(NCCCn3ccnc3)o2)cc1 -18.1%
CCCCN(CC)C(=O)c1ccccc1Oc1ccccc1 11.6%
NS(=O)(=O)c1cccc(NC(=O)COC(=O)c2cc([N+](=O)[O-])ccc2N2CCCC2)c1 -16.4%
Oc1c(CN2CCCC2)cc(COCc2ccccc2)c2cccnc12 9.88%
COc1ccc(OC)c(CN2C(=O)CCC2(C)c2nnnn2Cc2ccccc2)c1 (configuration not stated) -0.14%
COC(=O)c1cc(=O)n(-c2c(Cl)cc(C(F)(F)F)cc2Cl)[nH]1 7.88%
O=C(NCC(c1ccco1)N1CCc2ccccc2C1)c1ccccc1Cl (configuration not stated) -3.94%
CCCNC(=O)C1(C)CCN(C(=O)c2ccc(F)cc2Cl)C1 (configuration not stated) 2.61%
COc1ccc2c(c1)CCC/C2=N\OC(=O)c1ccccc1F 36.7%
O=C(CSc1nnnn1-c1ccc(O)cc1)c1ccc(F)cc1 -10.2%

Reference: PubChem BioAssay AID1159606 (Sanford-Burnham Center for Chemical Genomics, 2016)
